According to PubChem BioAssay AID1159580 (chemical genetic matrix, 2015):
The whole screen tested about 5,500 compounds, of which about 2,000 (36%) were called active. About 18% were inconclusive and are not listed. Cut-off read from the data, not from the text of the source: active = normalized growth mostly below about 0.91 (no sharp cut-off); inconclusive = no clear call, values can overlap the other calls; inactive = mostly above about 0.92. Some of the results follow.

Test: chemical genetic growth profiling, strain panel (AID 1159580);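 note: tested at 20 µM; growth read once vehicle control cultures reached saturation at 30 °C; 1 = growth at the plate median or of vehicle wells; lower values mean less growth of the strain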
Conditions: S. cerevisiae deletion strains, growth OD
[1] = locus YAL021C, strain ccr4, stronger effect = lower value
[2] = locus YAL026C, strain drs2, stronger effect = lower value
[3] = locus YAL030W, strain snc1, stronger effect = lower value
[4] = locus YBL061C, strain skt5, stronger effect = lower value
[5] = locus YBR009C, strain hhf1, stronger effect = lower value
[6] = locus YBR023C, strain chs3, stronger effect = lower value
[7] = locus YBR231C, strain swc5, stronger effect = lower value
[8] = locus YBR279W, strain paf1, stronger effect = lower value
[9] = locus YCL011C, strain gbp2, stronger effect = lower value
[10] = locus YCL016C, strain dcc1, stronger effect = lower value
[11] = locus YCL069W, strain vba3, stronger effect = lower value
[12] = locus YCR088W, strain abp1, stronger effect = lower value
[13] = locus YDL005C, strain med2, stronger effect = lower value
[14] = locus YDL040C, strain nat1, stronger effect = lower value
[15] = locus YDR001C, strain nth1, stronger effect = lower value
[16] = locus YDR069C, strain doa4, stronger effect = lower value
[17] = locus YDR137W, strain rgp1, stronger effect = lower value
[18] = locus YDR159W, strain sac3, stronger effect = lower value
[19] = locus YDR297W, strain sur2, stronger effect = lower value
[20] = locus YDR334W, strain swr1, stronger effect = lower value
[21] = locus YDR335W, strain msn5, stronger effect = lower value
[22] = locus YDR392W, strain spt3, stronger effect = lower value
[23] = locus YEL003W, strain gim4, stronger effect = lower value
[24] = locus YEL037C, strain rad23, stronger effect = lower value
[25] = locus YEL061C, strain CIN8 (second series), stronger effect = lower value
[26] = locus YER015W, strain faa2, stronger effect = lower value
[27] = locus YER016W, strain bim1, stronger effect = lower value
[28] = locus YER111C, strain swi4, stronger effect = lower value
[29] = locus YER155C, strain BEM2 (second series), stronger effect = lower value
[30] = locus YFR010W, strain ubp6, stronger effect = lower value
[31] = locus YGL167C, strain pmr1, stronger effect = lower value
[32] = locus YGL173C, strain kem1, stronger effect = lower value
[33] = locus YGL227W, strain vid30, stronger effect = lower value
[34] = locus YGL240W, strain doc1, stronger effect = lower value
[35] = locus YGL253W, strain hxk2, stronger effect = lower value
[36] = locus YHR013C, strain ard1, stronger effect = lower value
[37] = locus YHR027C, strain rpn1, stronger effect = lower value
[38] = locus YHR030C, strain SLT2, stronger effect = lower value
[39] = locus YHR079C, strain IRE1, stronger effect = lower value
[40] = locus YHR142W, strain chs7, stronger effect = lower value
[41] = locus YJL092W, strain hpr5, stronger effect = lower value
[42] = locus YJL095W, strain BCK1 (second series), stronger effect = lower value
[43] = locus YJL095W, strain BCK1, stronger effect = lower value
[44] = locus YJL115W, strain asf1, stronger effect = lower value
[45] = locus YJL129C, strain trk1, stronger effect = lower value
[46] = locus YJL154C, strain vps35, stronger effect = lower value
[47] = locus YJL164C, strain tpk1, stronger effect = lower value
[48] = locus YJL166W, strain qcr8, stronger effect = lower value
[49] = locus YJR066W, strain TOR1, stronger effect = lower value
[50] = locus YKL160W, strain elf1, stronger effect = lower value
[51] = locus YKR026C, strain gcn3, stronger effect = lower value
[52] = locus YKR091W, strain srl3, stronger effect = lower value
[53] = locus YLL001W, strain dnm1, stronger effect = lower value
[54] = locus YLL026W, stronger effect = lower value
[55] = locus YLL041C, strain sdh2, stronger effect = lower value
[56] = locus YLR027C, strain aat2, stronger effect = lower value
[57] = locus YLR113W, strain HOG1, stronger effect = lower value
[58] = locus YLR221C, strain rsa3, stronger effect = lower value
[59] = locus YLR258W, strain gsy2, stronger effect = lower value
[60] = locus YLR262C, strain YPT6 (second series), stronger effect = lower value
[61] = locus YLR320W, strain mms22, stronger effect = lower value
[62] = locus YLR342W, strain FKS1, stronger effect = lower value
[63] = locus YLR357W, strain rsc2, stronger effect = lower value
[64] = locus YLR370C, strain arc18, stronger effect = lower value
[65] = locus YLR384C, strain iki3, stronger effect = lower value
[66] = locus YML120C, strain ndi1, stronger effect = lower value
[67] = locus YMR058W, strain fet3, stronger effect = lower value
[68] = locus YMR129W, stronger effect = lower value
[69] = locus YMR205C, strain PFK2, stronger effect = lower value
[70] = locus YMR231W, strain pep5, stronger effect = lower value
[71] = locus YNL071W, strain lat1, stronger effect = lower value
[72] = locus YNL183C, strain NPR1, stronger effect = lower value
[73] = locus YNL209W, strain ssb2, stronger effect = lower value
[74] = locus YNL248C, strain rpa49, stronger effect = lower value
[75] = locus YNL322C, strain KRE1 (second series), stronger effect = lower value
[76] = locus YNR049C, strain mso1, stronger effect = lower value
[77] = locus YOR001W, strain rrp6, stronger effect = lower value
[78] = locus YOR070C, strain gyp1, stronger effect = lower value
[79] = locus YOR080W, strain dia2, stronger effect = lower value
[80] = locus YOR083W, strain WHI5, stronger effect = lower value
[81] = locus YOR106W, strain vam3, stronger effect = lower value
[82] = locus YOR231W, strain MKK1, stronger effect = lower value
[83] = locus YOR265W, strain rbl2, stronger effect = lower value
[84] = locus YOR270C, strain vph1, stronger effect = lower value
[85] = locus YOR290C, strain snf2, stronger effect = lower value
[86] = locus YPL051W, strain arl3, stronger effect = lower value
[87] = locus YPL078C, strain atp4, stronger effect = lower value
[88] = locus YPL106C, strain sse1, stronger effect = lower value
[89] = locus YPL240C, strain hsp82, stronger effect = lower value
[90] = locus YPL256C, strain CLN2, stronger effect = lower value

Measured: normalized growth

COc1cccc2c1C(=O)c1c(O)c3c(c(O)c1C2=O)C[C@@](O)(C(C)=O)C[C@@H]3O[C@H]1C[C@H](N)[C@H](O)[C@H](C)O1
inactive: [2] 0.959 | [3] 0.946 | [4] 0.953 | [6] 0.953 | [7] 0.913 | [8] 0.968 | [9] 0.969 | [10] 1 | [11] 0.966 | [12] 0.981 | [13] 0.962 | [14] 0.941 | [15] 0.958 | [16] 0.922 | [17] 0.956 | locus YDR195W, strain ref2 0.983 | [19] 0.967 | [20] 0.903 | [21] 0.987 | [22] 0.976 | [23] 0.989 | [24] 0.974 | [25] 0.951 | [27] 0.993 | [28] 0.991 | [30] 0.91 | [31] 0.986 | [32] 0.97 | [33] 0.941 | [36] 0.933 | [37] 0.94 | [38] 0.994 | [39] 0.989 | [40] 0.956 | [41] 0.975 | [42] 0.977 | [43] 1.01 | [46] 0.957 | [47] 0.97 | [49] 0.954 | [50] 0.963 | [51] 0.971 | [52] 0.971 | [53] 0.981 | [54] 0.986 | [55] 0.971 | [56] 0.976 | [57] 1.01 | [58] 0.977 | [59] 0.991 | [60] 0.919 | [62] 0.967 | [63] 0.917 | [64] 0.97 | [65] 0.966 | [66] 0.959 | [67] 0.922 | locus YMR125W, strain sto1, stronger effect = lower value 0.966 | [68] 0.978 | [70] 0.968 | [72] 0.971 | [73] 0.945 | [75] 0.975 | [76] 0.965 | [77] 0.96 | [78] 0.977 | [79] 0.951 | [80] 0.972 | [81] 0.911 | [82] 1.01 | [83] 0.949 | [84] 0.919 | [85] 0.995 | [86] 0.958 | [88] 1.1 | [89] 0.98 | [90] 0.987
active: [1] 0.872 | [5] 0.894 | [18] 0.836 | [26] 0.914 | [29] 0.802 | [34] 0.621 | [35] 0.907 | [44] 0.885 | [45] 0.53 | [48] 0.827 | [61] 0.727 | [69] 0.873 | [71] 0.848 | [74] 0.706 | [87] 0.891

CC(=O)[C@]1(O)Cc2c(O)c3c(c(O)c2[C@@H](O[C@H]2C[C@H](N)[C@H](O)[C@H](C)O2)C1)C(=O)c1ccccc1C3=O
active: locus YAL040C, strain CLN3, stronger effect = lower value 0.208 | locus YCL061C, strain MRC1 (second series), stronger effect = lower value 0.0781 | locus YDR150W, strain NUM1, stronger effect = lower value 0.0885 | locus YDR363W, strain ESC2, stronger effect = lower value 0.478 | locus YER002W, strain NOP16, stronger effect = lower value 0.193 | locus YGR229C, strain SMI1, stronger effect = lower value 0.0661 | locus YJR075W, strain HOC1, stronger effect = lower value 0.0942 | locus YMR263W, strain SAP30, stronger effect = lower value 0.785 | locus YNL128W, strain TEP1, stronger effect = lower value 0.18 | locus YNL153C, strain GIM3, stronger effect = lower value 0.59 | locus YNL175C, strain NOP13, stronger effect = lower value 0.178 | locus YNL197C, strain WHI3, stronger effect = lower value 0.183 | locus YNL224C, strain SQS1, stronger effect = lower value 0.165 | locus YOR083W, strain WHI5 (second series), stronger effect = lower value 0.178 | locus YPL055C, strain LGE1, stronger effect = lower value 0.0958 | locus YPL241C, strain CIN2, stronger effect = lower value 0.0639

COc1cccc2c1C(=O)c1c(O)c3c(c(O)c1C2=O)C[C@@](O)(C(=O)CO)C[C@@H]3OC1C[C@H](N)[C@H](O)[C@H](C)O1 (stereo partly specified)
inactive: locus YBR171W, strain sec66, stronger effect = lower value 0.928 | [22] 0.919 | [32] 1.01 | [88] 1.14
active: [1] 0.166 | [2] 0.696 | [3] 0.691 | [4] 0.708 | [5] 0.282 | [6] 0.676 | [7] 0.342 | [8] 0.681 | [9] 0.636 | [10] 0.37 | [11] 0.718 | [12] 0.767 | [13] 0.701 | [14] 0.762 | [15] 0.878 | [16] 0.595 | [17] 0.572 | [18] 0.221 | locus YDR195W, strain ref2 1.23 [resistant] | [19] 0.606 | [20] 0.337 | [21] 0.431 | [23] 0.603 | [24] 0.864 | [25] 0.607 | [26] 0.49 | [27] 0.481 | [28] 0.766 | [29] 0.515 | [30] 0.65 | [31] 0.905 | [33] 0.429 | [34] 0.246 | [35] 0.247 | [36] 0.35 | [37] 0.496 | [38] 0.778 | [39] 0.79 | [40] 0.538 | [41] 0.691 | [42] 0.622 | [43] 0.781 | [44] 0.319 | [45] 0.138 | [46] 0.732 | [47] 0.439 | [48] 0.302 | locus YJL187C, strain SWE1, stronger effect = lower value 0.643 | [49] 0.787 | [50] 0.56 | [51] 0.849 | [52] 0.869 | [53] 0.545 | [54] 0.623 | [55] 0.602 | [56] 0.543 | [57] 0.779 | [58] 0.475 | [59] 0.565 | [60] 0.533 | [61] 0.176 | [62] 0.622 | [63] 0.49 | [64] 0.902 | [65] 0.651 | [66] 0.676 | [67] 0.509 | [68] 0.828 | [69] 0.513 | [70] 0.246 | [71] 0.272 | [72] 0.801 | [73] 0.656 | [74] 0.107 | [75] 0.886 | [76] 0.798 | [77] 0.469 | [78] 0.569 | [79] 0.627 | [80] 0.572 | [81] 0.214 | [82] 0.815 | [83] 0.619 | [84] 0.24 | [85] 0.589 | [86] 0.481 | [87] 0.534 | [89] 0.544 | [90] 0.757
